Laboratory results published in ChEMBL document CHEMBL1961873, “Compounds: GSK PKIS; Assays: Nanosyn kinase panel” (2012).

Assays:
[1] = target: RAC-alpha serine/threonine-protein kinase (Homo sapiens) (UniProt P31749); settings: at 0.1 µM
[2] = target: RAC-alpha serine/threonine-protein kinase (Homo sapiens) (UniProt P31749); settings: at 1 µM
[3] = target: RAC-beta serine/threonine-protein kinase (Homo sapiens) (UniProt P31751); settings: at 0.1 µM
[4] = target: RAC-beta serine/threonine-protein kinase (Homo sapiens) (UniProt P31751); settings: at 1 µM
[5] = target: RAC-gamma serine/threonine-protein kinase (Homo sapiens) (UniProt Q9Y243); settings: at 0.1 µM
[6] = target: RAC-gamma serine/threonine-protein kinase (Homo sapiens) (UniProt Q9Y243); settings: at 1 µM
[7] = target: G protein-coupled receptor kinase 6 (Homo sapiens) (UniProt P43250); settings: at 0.1 µM
[8] = target: G protein-coupled receptor kinase 6 (Homo sapiens) (UniProt P43250); settings: at 1 µM
[9] = target: T1, Rhodopsin kinase GRK7 (Homo sapiens) (UniProt Q8WTQ7); settings: at 0.1 µM
T1 sequence (whole entry): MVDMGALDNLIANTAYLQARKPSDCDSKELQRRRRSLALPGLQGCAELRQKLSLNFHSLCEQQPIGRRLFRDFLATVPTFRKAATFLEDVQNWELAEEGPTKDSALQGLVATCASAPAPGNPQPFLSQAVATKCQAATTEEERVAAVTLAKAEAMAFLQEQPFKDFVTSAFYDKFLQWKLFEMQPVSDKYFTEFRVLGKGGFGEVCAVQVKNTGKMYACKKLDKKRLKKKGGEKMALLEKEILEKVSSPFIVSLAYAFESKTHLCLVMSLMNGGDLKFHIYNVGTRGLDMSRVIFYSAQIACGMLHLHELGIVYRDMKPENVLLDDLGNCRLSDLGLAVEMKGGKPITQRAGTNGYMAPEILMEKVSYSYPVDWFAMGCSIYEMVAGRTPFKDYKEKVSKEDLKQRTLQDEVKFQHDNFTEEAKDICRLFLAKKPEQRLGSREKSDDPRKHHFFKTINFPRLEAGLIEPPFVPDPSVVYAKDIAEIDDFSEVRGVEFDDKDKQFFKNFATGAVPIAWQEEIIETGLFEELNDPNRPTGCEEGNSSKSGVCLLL

[10] = target: Serine/threonine-protein kinase MRCK alpha (Homo sapiens) (UniProt Q5VT25); settings: at 0.1 µM
[11] = target: Serine/threonine-protein kinase MRCK alpha (Homo sapiens) (UniProt Q5VT25); settings: at 1 µM
[12] = target: Serine/threonine-protein kinase MRCK beta (Homo sapiens) (UniProt Q9Y5S2); settings: at 0.1 µM
[13] = target: Serine/threonine-protein kinase MRCK beta (Homo sapiens) (UniProt Q9Y5S2); settings: at 1 µM
[14] = target: Ribosomal protein S6 kinase alpha-5 (Homo sapiens) (UniProt O75582); settings: at 0.1 µM
[15] = target: Ribosomal protein S6 kinase alpha-5 (Homo sapiens) (UniProt O75582); settings: at 1 µM
[16] = target: Ribosomal protein S6 kinase alpha-4 (Homo sapiens) (UniProt O75676); settings: at 0.1 µM
[17] = target: Ribosomal protein S6 kinase alpha-4 (Homo sapiens) (UniProt O75676); settings: at 1 µM
[18] = target: Ribosomal protein S6 kinase beta-1 (Homo sapiens) (UniProt P23443); settings: at 0.1 µM
[19] = target: Ribosomal protein S6 kinase beta-1 (Homo sapiens) (UniProt P23443); settings: at 1 µM
[20] = target: T1, Rhodopsin kinase GRK7 (Homo sapiens); settings: at 1 µM

RAC-gamma serine/threonine-protein kinase (Homo sapiens), sequence (Q9Y243 whole entry): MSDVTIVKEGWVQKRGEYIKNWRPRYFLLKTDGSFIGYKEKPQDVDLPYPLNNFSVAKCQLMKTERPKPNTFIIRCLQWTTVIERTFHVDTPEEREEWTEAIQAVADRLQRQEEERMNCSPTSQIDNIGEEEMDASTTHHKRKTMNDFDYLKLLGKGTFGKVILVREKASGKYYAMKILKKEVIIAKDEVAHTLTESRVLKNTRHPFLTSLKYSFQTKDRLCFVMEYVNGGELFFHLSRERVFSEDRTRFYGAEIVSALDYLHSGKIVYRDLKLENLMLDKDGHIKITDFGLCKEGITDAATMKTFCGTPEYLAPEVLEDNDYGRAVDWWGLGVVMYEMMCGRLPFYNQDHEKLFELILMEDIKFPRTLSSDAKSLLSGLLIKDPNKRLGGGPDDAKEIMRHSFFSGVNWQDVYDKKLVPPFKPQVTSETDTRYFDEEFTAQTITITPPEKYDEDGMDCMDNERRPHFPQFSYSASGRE
Ribosomal protein S6 kinase alpha-4 (Homo sapiens), sequence (O75676 whole entry, looked up): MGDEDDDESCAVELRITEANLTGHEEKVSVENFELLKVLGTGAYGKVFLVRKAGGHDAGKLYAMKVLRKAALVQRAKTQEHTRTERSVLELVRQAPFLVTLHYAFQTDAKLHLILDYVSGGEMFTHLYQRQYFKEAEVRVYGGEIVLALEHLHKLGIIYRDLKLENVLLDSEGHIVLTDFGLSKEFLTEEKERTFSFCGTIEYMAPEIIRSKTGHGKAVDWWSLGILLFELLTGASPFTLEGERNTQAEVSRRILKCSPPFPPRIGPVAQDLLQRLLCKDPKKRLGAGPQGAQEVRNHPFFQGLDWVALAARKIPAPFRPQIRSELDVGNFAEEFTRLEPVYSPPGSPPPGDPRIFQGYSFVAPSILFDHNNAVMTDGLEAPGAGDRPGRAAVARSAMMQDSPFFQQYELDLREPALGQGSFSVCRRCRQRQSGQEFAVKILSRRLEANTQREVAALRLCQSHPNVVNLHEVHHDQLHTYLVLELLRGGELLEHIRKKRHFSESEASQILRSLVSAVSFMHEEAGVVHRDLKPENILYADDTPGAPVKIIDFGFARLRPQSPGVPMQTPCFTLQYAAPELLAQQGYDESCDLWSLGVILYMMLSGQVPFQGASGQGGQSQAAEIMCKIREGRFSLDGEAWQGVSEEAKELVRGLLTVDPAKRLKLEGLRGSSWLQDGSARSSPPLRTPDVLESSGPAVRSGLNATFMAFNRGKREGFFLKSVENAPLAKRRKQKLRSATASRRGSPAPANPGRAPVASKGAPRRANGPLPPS
Ribosomal protein S6 kinase beta-1 (Homo sapiens), sequence (P23443 whole entry, looked up): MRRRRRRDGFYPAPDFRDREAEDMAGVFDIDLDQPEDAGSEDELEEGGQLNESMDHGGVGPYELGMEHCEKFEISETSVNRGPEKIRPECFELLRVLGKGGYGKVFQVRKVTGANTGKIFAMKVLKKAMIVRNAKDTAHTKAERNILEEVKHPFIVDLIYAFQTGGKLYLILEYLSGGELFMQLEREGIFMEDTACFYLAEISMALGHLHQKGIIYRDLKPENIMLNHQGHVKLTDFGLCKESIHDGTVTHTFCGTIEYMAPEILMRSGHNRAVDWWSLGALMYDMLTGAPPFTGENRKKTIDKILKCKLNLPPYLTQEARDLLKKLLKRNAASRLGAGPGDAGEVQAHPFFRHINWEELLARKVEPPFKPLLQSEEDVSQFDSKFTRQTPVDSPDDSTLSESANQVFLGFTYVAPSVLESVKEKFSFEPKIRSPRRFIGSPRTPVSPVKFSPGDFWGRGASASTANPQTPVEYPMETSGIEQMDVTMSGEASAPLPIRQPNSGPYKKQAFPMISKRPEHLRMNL
Serine/threonine-protein kinase MRCK alpha (Homo sapiens), sequence (Q5VT25 whole entry): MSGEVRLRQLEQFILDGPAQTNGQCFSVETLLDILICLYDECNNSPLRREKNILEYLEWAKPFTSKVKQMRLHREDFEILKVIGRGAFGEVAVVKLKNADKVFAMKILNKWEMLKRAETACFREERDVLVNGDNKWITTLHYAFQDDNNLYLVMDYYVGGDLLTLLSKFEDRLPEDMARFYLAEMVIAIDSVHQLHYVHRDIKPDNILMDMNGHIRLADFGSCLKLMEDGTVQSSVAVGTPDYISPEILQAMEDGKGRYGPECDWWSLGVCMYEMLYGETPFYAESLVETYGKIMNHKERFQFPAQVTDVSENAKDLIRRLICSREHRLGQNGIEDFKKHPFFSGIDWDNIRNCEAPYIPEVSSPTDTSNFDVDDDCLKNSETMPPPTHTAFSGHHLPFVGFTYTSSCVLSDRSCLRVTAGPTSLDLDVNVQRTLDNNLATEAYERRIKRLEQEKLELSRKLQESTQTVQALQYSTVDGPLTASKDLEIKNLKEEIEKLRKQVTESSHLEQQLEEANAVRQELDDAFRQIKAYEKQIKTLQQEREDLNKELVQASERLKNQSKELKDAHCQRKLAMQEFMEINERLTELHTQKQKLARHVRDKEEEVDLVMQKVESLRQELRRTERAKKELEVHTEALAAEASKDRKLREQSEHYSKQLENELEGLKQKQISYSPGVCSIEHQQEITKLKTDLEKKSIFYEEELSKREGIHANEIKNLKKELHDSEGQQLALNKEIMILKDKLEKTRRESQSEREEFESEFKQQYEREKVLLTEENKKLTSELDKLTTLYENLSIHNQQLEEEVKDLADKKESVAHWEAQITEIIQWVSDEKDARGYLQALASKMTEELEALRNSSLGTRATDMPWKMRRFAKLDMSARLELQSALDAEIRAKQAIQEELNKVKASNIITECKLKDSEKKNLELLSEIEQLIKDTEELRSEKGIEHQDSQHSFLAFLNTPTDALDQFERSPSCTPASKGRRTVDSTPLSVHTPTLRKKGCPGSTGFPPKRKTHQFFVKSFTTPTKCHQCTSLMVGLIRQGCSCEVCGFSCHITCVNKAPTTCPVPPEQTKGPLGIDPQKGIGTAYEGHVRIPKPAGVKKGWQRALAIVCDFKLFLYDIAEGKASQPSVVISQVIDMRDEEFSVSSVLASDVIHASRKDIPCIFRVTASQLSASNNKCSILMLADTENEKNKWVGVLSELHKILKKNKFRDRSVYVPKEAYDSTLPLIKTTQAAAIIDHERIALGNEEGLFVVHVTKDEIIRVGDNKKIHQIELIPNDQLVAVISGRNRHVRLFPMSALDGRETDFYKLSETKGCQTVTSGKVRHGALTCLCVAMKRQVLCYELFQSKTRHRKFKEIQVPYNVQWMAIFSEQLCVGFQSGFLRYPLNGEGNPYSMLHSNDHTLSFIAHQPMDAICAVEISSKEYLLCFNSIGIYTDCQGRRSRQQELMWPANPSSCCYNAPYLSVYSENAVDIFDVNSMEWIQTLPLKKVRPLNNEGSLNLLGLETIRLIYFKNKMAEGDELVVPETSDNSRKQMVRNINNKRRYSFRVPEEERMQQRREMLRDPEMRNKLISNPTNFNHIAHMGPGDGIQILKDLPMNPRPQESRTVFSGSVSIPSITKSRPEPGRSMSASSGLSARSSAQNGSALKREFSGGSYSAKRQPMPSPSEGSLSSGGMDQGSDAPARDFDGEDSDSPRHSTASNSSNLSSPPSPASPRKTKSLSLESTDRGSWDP
Ribosomal protein S6 kinase alpha-5 (Homo sapiens), sequence (O75582 whole entry, looked up): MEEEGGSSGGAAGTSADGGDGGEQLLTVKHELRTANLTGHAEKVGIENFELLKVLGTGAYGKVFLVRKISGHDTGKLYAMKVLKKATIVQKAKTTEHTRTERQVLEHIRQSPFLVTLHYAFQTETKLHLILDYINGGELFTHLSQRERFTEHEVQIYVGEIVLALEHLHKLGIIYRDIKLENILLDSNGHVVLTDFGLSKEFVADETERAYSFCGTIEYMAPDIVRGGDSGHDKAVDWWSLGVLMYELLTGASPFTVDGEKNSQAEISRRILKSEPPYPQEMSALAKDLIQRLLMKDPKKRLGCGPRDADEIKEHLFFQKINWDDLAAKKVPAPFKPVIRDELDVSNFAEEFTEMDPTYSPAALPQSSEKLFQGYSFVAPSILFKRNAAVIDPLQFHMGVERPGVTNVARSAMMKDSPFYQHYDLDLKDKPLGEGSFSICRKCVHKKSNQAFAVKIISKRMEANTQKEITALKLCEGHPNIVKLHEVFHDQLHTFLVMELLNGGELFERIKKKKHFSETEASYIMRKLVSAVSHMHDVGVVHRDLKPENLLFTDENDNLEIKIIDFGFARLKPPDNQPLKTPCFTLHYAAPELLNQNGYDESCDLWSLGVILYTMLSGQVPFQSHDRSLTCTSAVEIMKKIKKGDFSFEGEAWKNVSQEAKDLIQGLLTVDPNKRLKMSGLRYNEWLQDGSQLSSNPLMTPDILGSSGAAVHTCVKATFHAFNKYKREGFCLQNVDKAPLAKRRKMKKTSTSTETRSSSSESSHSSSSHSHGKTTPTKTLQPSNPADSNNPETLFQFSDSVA
G protein-coupled receptor kinase 6 (Homo sapiens), sequence (P43250 whole entry, looked up): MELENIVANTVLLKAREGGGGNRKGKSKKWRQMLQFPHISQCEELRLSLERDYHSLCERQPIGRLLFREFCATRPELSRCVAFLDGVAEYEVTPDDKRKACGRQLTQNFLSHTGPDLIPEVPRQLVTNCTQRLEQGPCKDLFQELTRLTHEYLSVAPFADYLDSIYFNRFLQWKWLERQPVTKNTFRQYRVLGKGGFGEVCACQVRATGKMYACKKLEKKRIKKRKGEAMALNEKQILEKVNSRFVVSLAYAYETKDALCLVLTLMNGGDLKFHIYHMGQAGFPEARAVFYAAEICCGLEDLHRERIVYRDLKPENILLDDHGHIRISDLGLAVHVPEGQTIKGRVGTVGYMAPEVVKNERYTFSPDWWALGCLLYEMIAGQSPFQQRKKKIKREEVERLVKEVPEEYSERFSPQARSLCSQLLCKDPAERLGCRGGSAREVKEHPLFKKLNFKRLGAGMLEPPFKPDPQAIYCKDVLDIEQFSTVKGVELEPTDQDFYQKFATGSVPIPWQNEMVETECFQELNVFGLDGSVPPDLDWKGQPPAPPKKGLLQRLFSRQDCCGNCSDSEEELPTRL

| Compound | inhibition [1] | inhibition [2] | inhibition [3] | inhibition [4] | inhibition [5] | inhibition [6] | inhibition [7] | inhibition [8] | inhibition [9] | inhibition [10] | inhibition [11] | inhibition [12] | inhibition [13] | inhibition [14] | inhibition [15] | inhibition [16] | inhibition [17] | inhibition [18] | inhibition [19] | inhibition [20] |
| --- | --- | --- | --- | --- | --- | --- | --- | --- | --- | --- | --- | --- | --- | --- | --- | --- | --- | --- | --- | --- |
| NS(=O)(=O)c1ccc(-c2ccc3c(NC(=O)C4CC4)n[nH]c3c2)cc1 | 0.97% | 1% | 1.38% | 0.67% | 0.25% | -0.65% | 0.33% | -2.37% | -0.74% | -0.42% | -1.48% | 0.24% | 1.84% | 3.18% | 7.98% | -0.31% | 4.18% | 0.95% | 2.84% |  |
| Cc1cc(-c2ccco2)cc(C)c1/C=C/c1cncc(-c2nn[nH]n2)c1 | -0.08% | -0.39% | -0.63% | 0.09% | -0.47% |  | -3.85% |  | 11.8% | -2.3% | -3.4% | 0.22% | -0.72% | -0.62% | -1.54% | 0.13% | 1.02% | 0.97% | -0.33% | 49.9% |
| CCn1c(-c2nonc2N)nc2c(C#CC(C)(C)O)nc(O[C@@H](CN)c3ccccc3)cc21 | 93.7% | 96.4% |  |  | 93.3% | 95% | 1.13% | 1.51% | 3% | 29% | 72.8% | 20.8% | 66.2% | 8.67% | 51.3% | 15% | 61.3% | 13.1% | 58.4% | 114% |
| NS(=O)(=O)c1ccc(N/C=C2\C(=O)Nc3ccc4ncsc4c32)cc1 | 0.54% | 0.61% | 2.08% | 2.38% | 0.65% | 3.15% | 4.87% | 18.7% | 8.46% | -1.47% | 10.5% | 0.46% | 5.66% | 5.1% | 12.2% | 15.3% | 50.9% | 1.92% | 13.5% | 6.58% |
| COc1cc2c(cc1Nc1nc(Nc3ccsc3C(N)=O)c3cc[nH]c3n1)N(C(=O)CN(C)C)CCC2 | -0.27% | -0.06% | 2.64% | 0.91% | 2.81% | 4.75% | 27.5% | 82.8% | 22.1% | -2.47% | -0.12% | -0.68% | -0.44% | 2.59% | -0.04% | 2.53% | -0.18% | 1.15% | 0.53% | 60.3% |
| COc1cccc(COc2cc(-n3cnc4ccccc43)sc2C(N)=O)c1 | 2.26% | 0.35% |  | 2.81% | -0.85% | -1.8% | 0.1% | 0.82% | 4.74% | -5.2% | -1.17% | -0.37% | 0.51% | 0.54% | -1.08% | 1.36% | -0.28% | 0.45% | -0.53% | -0.33% |
| Fc1ccc(-c2ncn(C3CCNCC3)c2-c2ccnc(Oc3ccccc3)n2)cc1 | -3.52% | -2.95% | -2.98% |  | -3.09% | 4.46% | -2.07% | 1.13% | 8.55% | -3.2% | -1.87% | -0.1% | -0.81% | -1.31% | -2.46% | 1.09% | 0.21% | 1.34% | 7.24% | -1.71% |
| CCn1c(-c2nonc2N)nc2c(C#CCN)ncc(OCCCN)c21 | -0.6% | 10.9% | -0.31% | 12.8% | 1.83% | 10% | -5.01% | 6.23% | 0.4% | 6.68% | 13.4% | 6.58% | 23.4% | 12.1% | 51.5% | 12.9% | 52% | 7.3% | 44.7% | 7.43% |
| CCn1c(-c2nonc2N)nc2c(C#CC(C)(C)O)ncc(OC[C@@H]3CCCN3)c21 | 68.2% | 91.1% | 79.7% |  | 67.5% | 90.4% | -2.91% | 0.91% | 6.42% | -1.54% | 23.5% | 2.11% | 19.5% | 0.57% | 7.89% | 3.2% | 17.5% | 3.87% | 25.4% | 14% |
| NC(=O)c1sc(-n2cnc3cc(C(F)(F)F)ccc32)cc1OCc1ccccc1Br | 0.26% | 0.43% | -0.81% | 0.47% | 0.03% |  | 3.71% | 1.08% | 5.6% | -1.08% | -4.81% | 0.07% | 0.13% | 0.28% | -0.19% | 2.32% | 1.32% | 1.25% | -0.49% | 5.78% |
| CCn1c(-c2nonc2N)nc2c(C#CC(C)(C)O)ncc(OCC3CCNCC3)c21 | 60.7% | 88.2% | 74.2% | 89.3% | 57.7% | 86% | 4.53% | 11.1% | 5.08% | 3.52% | 33.2% | 2.36% | 21.1% | 2.98% | 16.2% | 4.39% | 19.2% | 3.1% | 15.4% | 23.3% |
| COc1cccc(-n2ncc3c(N/N=C/c4ccncc4)ncnc32)c1 | 0.24% | -0.78% | 1.42% | -0.44% | 3.63% | 0.47% | 1.7% | 1.85% | 5.1% | -0.11% | 3.78% | 0.53% | 0.77% | 3.86% | 4.1% | 2.47% | 4.26% | 2.67% | 7.24% | 5.17% |
| Nc1nonc1-c1nc2cnccc2n1C1CCCCC1 | 3.37% | 37.4% | 1.24% | 22.4% | 3.35% | 32.3% | -0.4% | 2.07% | -7.5% | 18.6% | 65.9% | 29.6% | 72% | 76.5% | 85.2% | 59.6% | 83% | 72.6% | 91.2% | 2.63% |
| COc1cc(C=NNc2ncnc3c2cnn3Cc2ccccc2)ccc1O | -2.34% | -2.35% | -3.56% | -1.08% | -2.66% | -1.29% | -3.93% | -0.64% |  | 1.44% | -1.07% | 1.9% | 4.11% | 2.29% | 3% | 1.75% | 4.49% | -1.02% | -0.11% | -3.65% |
